Inconclusive results are not listed. Active and inactive are the calls of the source. Unless noted, the call rests on the fitted dose curve; in most records, active means well fitted curve in the direction sought with a large enough effect in the repeat runs; inconclusive means weak or mixed curves; inactive means no such curve, though single readings can be large; an effect the other way counts as inactive or inconclusive.
Tests used:
[1] = qHTS assay to identify small molecule antagonists of the glucocorticoid receptor (GR) signaling pathway - cell viability counter screen (AID 720693); further: nearly all actives have a fitted effect of over 55% in size
[2] = qHTS assay for identifying genotoxic compounds that show differential cytotoxicity against isogenic chicken DT40 cell lines with known DNA damage response pathways - wild type cell line (AID 743012); further: nearly all actives have a fitted effect of over 60% in size; further: potency means the concentration at half of the fitted maximal effect
In short: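 Cytotoxicity in repair-proficient parental chicken DT40 cells serves as the comparator for Rad54/Ku70- and Rev3-deficient lines. Cells were exposed to compounds for 40 h at 37 C/5% CO2, and ATP-based luminescence (CellTiter-Glo) measured viability.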

[3] = qHTS assay for identifying genotoxic compounds that show differential cytotoxicity against isogenic chicken DT40 cell lines with known DNA damage response pathways - Rev3 mutant cell line (AID 743014); further: nearly all actives have a fitted effect of over 55% in size; further: potency means the concentration at half of the fitted maximal effect
[4] = qHTS assay for identifying genotoxic compounds that show differential cytotoxicity against isogenic chicken DT40 cell lines with known DNA damage response pathways - Rad54/Ku70 mutant cell line (AID 743015); further: nearly all actives have a fitted effect of over 60% in size; further: potency means the concentration at half of the fitted maximal effect
[5] = qHTS assay to identify small molecule antagonists of the androgen receptor (AR) signaling pathway - cell viability counter screen (AID 743033; further: nearly all actives have a fitted effect of over 45% in size)
[6] = qHTS assay to identify small molecule antagonists of the androgen receptor (AR) signaling pathway using the MDA cell line - cell viability counter screen (AID 743041; further: nearly all actives have a fitted effect of over 45% in size)
In short: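 qHTS viability read-out; MDA-kb2 AR-luc; R1881-stimulated; 16 h exposure at 37C, 0% CO2; CellTiter-Fluor, 30 min; fluorescence intensity.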

[7] = qHTS assay to identify small molecule antagonists of the thyroid receptor (TR) signaling pathway - cell viability counter screen (AID 743064); further: nearly all actives have a fitted effect of over 50% in size; further: potency means the concentration at half of the fitted maximal effect
In short: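 Compounds were tested on GH3.TRE-Luc cells in the presence of T3 at 1 nM final. Following 23.5 h at 37 °C, cell viability was quantified by CellTiter-Fluor.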

[8] = qHTS assay to identify small molecule antagonists of the thyroid receptor (TR) signaling pathway (AID 743065); further: nearly all actives have a fitted effect of over 55% in size; further: potency means the concentration at half of the fitted maximal effect
In short: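 GH3.TRE-Luc rat pituitary cells carrying two TR response elements driving luciferase were plated for 4 h, given compound plus 1 nM T3 (final), and incubated 23.5 h at 37 C. ONE-Glo luminescence measured reporter inhibition; CellTiter-Fluor fluorescence tracked cytotoxicity.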

[9] = test system: thyroid hormone receptor (rat, GH3 cells); experiment: qHTS assay to identify small molecule agonists of the thyroid receptor (TR) signaling pathway (AID 743066; calls by dose curve)
[10] = target: Estrogen receptor (Homo sapiens) (UniProt P03372); experiment: qHTS assay to identify small molecule antagonists of the estrogen receptor alpha (ER-alpha) signaling pathway (AID 743069; active means well fitted curve in the direction sought with a large enough effect in the signal ratio in the repeat runs, not every such curve was filed as active; the % refers to the signal ratio)
Sequence of Estrogen receptor (Homo sapiens) (P03372 whole entry, looked up): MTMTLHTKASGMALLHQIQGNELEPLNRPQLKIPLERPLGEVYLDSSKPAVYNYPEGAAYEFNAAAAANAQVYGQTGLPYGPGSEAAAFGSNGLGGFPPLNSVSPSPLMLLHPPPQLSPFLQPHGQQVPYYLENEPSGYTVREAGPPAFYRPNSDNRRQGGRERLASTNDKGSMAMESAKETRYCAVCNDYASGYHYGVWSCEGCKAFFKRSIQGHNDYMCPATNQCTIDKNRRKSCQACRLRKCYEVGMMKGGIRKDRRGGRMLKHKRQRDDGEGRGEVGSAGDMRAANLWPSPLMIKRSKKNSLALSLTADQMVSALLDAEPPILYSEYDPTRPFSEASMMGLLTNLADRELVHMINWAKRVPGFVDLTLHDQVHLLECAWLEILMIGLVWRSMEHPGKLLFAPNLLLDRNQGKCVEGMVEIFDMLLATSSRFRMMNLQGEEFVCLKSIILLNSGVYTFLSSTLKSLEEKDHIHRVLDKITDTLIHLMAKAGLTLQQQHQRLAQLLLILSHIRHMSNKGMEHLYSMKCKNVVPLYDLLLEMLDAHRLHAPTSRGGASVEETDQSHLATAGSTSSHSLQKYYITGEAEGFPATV
In short: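 Screening used a UAS-driven beta-lactamase reporter integrated into HEK293 cells expressing ER-alpha, stimulated with 17beta-estradiol alongside test compounds over 18 hr at 37C; signal came from LiveBLAzer B/G FRET fluorescence.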

[11] = qHTS assay to identify small molecule antagonists of the estrogen receptor alpha (ER-alpha) signaling pathway - cell viability counter screen (AID 743074; calls by dose curve; further: nearly all actives have a fitted effect of over 45% in size)
[12] = target: Estrogen receptor (Homo sapiens) (UniProt P03372); experiment: qHTS assay to identify small molecule agonists of the estrogen receptor alpha (ER-alpha) signaling pathway (AID 743075; calls by dose curve)
[13] = target: Estrogen receptor (Homo sapiens) (UniProt P03372); experiment: qHTS assay to identify small molecule agonists of the estrogen receptor alpha (ER-alpha) signaling pathway using the BG1 cell line (AID 743079); further: nearly all actives have a fitted effect of over 20% in size
[14] = qHTS assay to identify small molecule antagonists of the estrogen receptor alpha (ER-alpha) signaling pathway using the BG1 cell line (AID 743080; calls by dose curve;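 further: BG1 cells stimulated with 17beta-estradiol alongside compound; series mostly up to about 70 µM; nearly all actives have a fitted effect of over 25% in size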)
In short: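 Luminescence from a 4×ERE-luciferase reporter in BG1-Luc-4E2 cells served as read-out. Cells, pre-cultured 5 days in stripped-serum phenol-red-free medium, were exposed to compound with 17beta-estradiol co-stimulation for 21.5 h at 37 C.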

[15] = qHTS assay to identify small molecule antagonists of the estrogen receptor alpha (ER-alpha) signaling pathway using the BG1 cell line - cell viability counter screen (AID 743081);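 further: compound given together with 17beta-estradiol as the ER stimulus; series mostly up to about 70 µM; nearly all actives have a fitted effect of over 45% in size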
[16] = target: Aromatase (Homo sapiens) (UniProt P11511); experiment: qHTS assay to identify aromatase inhibitors (AID 743083); further: series mostly up to about 70 µM; nearly all actives have a fitted effect of over 55% in size
Sequence of Aromatase (Homo sapiens) (P11511 whole entry, looked up): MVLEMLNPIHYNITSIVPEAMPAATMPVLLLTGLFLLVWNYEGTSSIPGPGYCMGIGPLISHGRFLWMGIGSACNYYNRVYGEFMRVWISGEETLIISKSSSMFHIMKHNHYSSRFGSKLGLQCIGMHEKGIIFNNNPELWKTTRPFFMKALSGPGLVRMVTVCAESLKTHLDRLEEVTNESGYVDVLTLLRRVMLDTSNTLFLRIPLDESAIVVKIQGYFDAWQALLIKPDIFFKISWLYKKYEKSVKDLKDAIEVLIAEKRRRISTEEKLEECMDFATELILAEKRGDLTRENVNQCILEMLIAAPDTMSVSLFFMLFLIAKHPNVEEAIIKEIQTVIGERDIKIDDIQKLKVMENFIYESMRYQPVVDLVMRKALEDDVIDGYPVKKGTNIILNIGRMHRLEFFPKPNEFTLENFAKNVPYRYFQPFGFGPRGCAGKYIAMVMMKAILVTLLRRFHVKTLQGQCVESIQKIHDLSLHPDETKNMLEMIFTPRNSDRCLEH

[17] = target: Androgen receptor (Homo sapiens) (UniProt P10275); experiment: qHTS assay to identify small molecule antagonists of the androgen receptor (AR) signaling pathway (AID 743035; active means well fitted inhibition curve with a large enough effect in the signal ratio in the repeat runs, not every such curve was filed as active; the % refers to the signal ratio; further: potency means the concentration at half of the fitted maximal effect)
Sequence of Androgen receptor (Homo sapiens) (P10275 whole entry, looked up): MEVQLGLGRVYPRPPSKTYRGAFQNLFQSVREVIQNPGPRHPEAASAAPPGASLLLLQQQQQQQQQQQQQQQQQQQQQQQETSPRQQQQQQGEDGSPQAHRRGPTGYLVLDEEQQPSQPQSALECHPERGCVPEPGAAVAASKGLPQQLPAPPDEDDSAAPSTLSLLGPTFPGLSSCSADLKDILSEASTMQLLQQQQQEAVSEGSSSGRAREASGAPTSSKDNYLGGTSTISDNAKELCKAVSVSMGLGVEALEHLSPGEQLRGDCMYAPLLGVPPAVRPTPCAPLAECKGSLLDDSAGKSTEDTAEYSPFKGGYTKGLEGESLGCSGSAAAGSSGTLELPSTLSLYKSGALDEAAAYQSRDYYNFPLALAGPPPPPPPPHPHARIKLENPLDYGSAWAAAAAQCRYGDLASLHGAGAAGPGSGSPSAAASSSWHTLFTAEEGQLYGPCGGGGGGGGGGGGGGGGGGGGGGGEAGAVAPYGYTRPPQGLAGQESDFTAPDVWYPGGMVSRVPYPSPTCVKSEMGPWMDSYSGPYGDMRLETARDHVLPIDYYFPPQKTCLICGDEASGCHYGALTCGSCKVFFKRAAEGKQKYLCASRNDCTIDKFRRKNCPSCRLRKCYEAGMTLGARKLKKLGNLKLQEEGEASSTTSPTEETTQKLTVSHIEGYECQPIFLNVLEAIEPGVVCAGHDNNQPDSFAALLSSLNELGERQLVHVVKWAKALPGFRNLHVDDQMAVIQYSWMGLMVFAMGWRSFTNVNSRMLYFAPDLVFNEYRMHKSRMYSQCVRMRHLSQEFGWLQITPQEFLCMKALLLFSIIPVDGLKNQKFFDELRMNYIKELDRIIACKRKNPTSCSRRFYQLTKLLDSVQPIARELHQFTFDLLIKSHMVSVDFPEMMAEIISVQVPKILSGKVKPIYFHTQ
In short: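 Steps: seed AR-UAS-bla GripTite HEK293 cells, incubate 4 h at 37C; pin in test compound, then add agonist R1881; incubate 16 h at 37C; add LiveBLAzer B/G FRET substrate, 2 h at room temperature; read fluorescence.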

[18] = target: Androgen receptor (Homo sapiens) (UniProt P10275); experiment: qHTS assay to identify small molecule agonists of the androgen receptor (AR) signaling pathway (AID 743036; active means well fitted activation curve with a large enough effect in the signal ratio in the repeat runs, with a control signal flat, not every such curve was filed as active; the % refers to the signal ratio)
In short: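 Beta-lactamase under UAS control, stably integrated in HEK293 GripTite cells, reports receptor activation. After 16 h compound treatment, cells received FRET substrate for 2 h at room temperature before fluorescence reading.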

[19] = target: Androgen receptor (Homo sapiens) (UniProt P10275); experiment: qHTS assay to identify small molecule agonists of the androgen receptor (AR) signaling pathway using the MDA cell line (AID 743040; further: nearly all actives have a fitted effect of over 20% in size)
In short: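 Agonist activity is measured as luciferase luminescence in human MDA-kb2 cells whose MMTV reporter responds to both AR and GR. Compounds in DMSO incubate 16 h at 37C, 0% CO2, and ONE-Glo is read after 30 min.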

[20] = target: Androgen receptor (Homo sapiens) (UniProt P10275); experiment: qHTS assay to identify small molecule antagonists of the androgen receptor (AR) signaling pathway using the MDA cell line (AID 743042; further: nearly all actives have a fitted effect of over 55% in size)
In short: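 MDA-kb2 cells (human breast carcinoma, stably carrying an MMTV-luciferase reporter responsive to AR and GR) were plated at 3,000 cells/well and preincubated 5 hr at 37C, then given compound plus R1881 agonist for 16 h. ONE-Glo luminescence was read.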

Measured: Potency

CCCC1CCCC(=O)O1 (centres undefined)
not listed: [17] | [18] | [19] | [20]
inactive: all other assays above

CCCCCC1CCC(=O)O1 (centres undefined)
not listed: [17] | [18] | [19] | [20]
inactive: all other assays above

O=C(Nc1ccccc1)c1cc([N+](=O)[O-])ccc1Cl
active: [2] 68.6 µM | [3] 68.6 µM | [4] 68.6 µM | [17] 24.5 µM | [8] 61.1 µM
not listed: [7] | [10] | [13] | [14]
inactive: all other assays above

Cc1cc(SC2=C(O)C[C@@](CCc3ccc(N)cc3)(C(C)C)OC2=O)c(C(C)(C)C)cc1CO
not listed: [10] | [12] | [13] | [14] | [18]
inactive: all other assays above

SCCOCCOCCS
not listed: [14] | [17] | [18] | [19] | [20]
inactive: all other assays above

Cc1ccc(NC=O)c(C)c1
not listed: [17] | [18] | [19] | [20]
inactive: all other assays above

CCOc1ccc(NC(C)=O)cc1N
not listed: [13] | [14] | [17]
inactive: all other assays above

CCCCCCCCOCCCN
active: [2] 4.33 µM | [3] 6.86 µM | [4] 6.86 µM | [7] 13.7 µM | [8] 21.7 µM
not listed: [10] | [13] | [18]
inactive: all other assays above

CCCC(=O)OCCC(C)C
inactive: all assays above

CCCCCCCCCCCCCCCCC(=O)O
not listed: [10] | [12] | [13] | [14] | [17]
inactive: all other assays above

O=C1C=CCCC1
not listed: [14] | [17] | [18] | [19] | [20]
inactive: all other assays above

Cc1ccccc1CCO
not listed: [17] | [18] | [19] | [20]
inactive: all other assays above

O=C1OC(=O)C2CC=CCC12 (centres undefined)
not listed: [17] | [18] | [19] | [20]
inactive: all other assays above

OCCCO
not listed: [7] | [17]
inactive: all other assays above

O=C(O)c1ccncc1
not listed: [10] | [12] | [13] | [14]
inactive: all other assays above

CCCCCO
not listed: [15] | [17] | [18] | [19] | [20]
inactive: all other assays above

Reference: PubChem BioAssay (Tox21)
